The source of these data is PubChem BioAssay (NCI).

Holding throughout (assay): NCI-60 one-dose screen, 48 h (100 = growth as untreated, 0 = no growth, -100 = all killed)
Conditions in all cases: 10 µM

The test system of experiment [1] is OVCAR-8 ovarian.
Experiment [2] deals with OVCAR-5 ovarian.
The test system of experiment [3] is OVCAR-4 ovarian.
In experiment [4] the test system is SK-OV-3 ovarian.
Experiment [5] relates to IGROV1 ovarian.
The test system of experiment [6] is OVCAR-3 ovarian.
Experiment [7] relates to HS 578T breast.
For experiment [8], the system named is NCI/ADR-RES ovarian.
Experiment [9] relates to RPMI-8226 leukemia.

This is part of a sample that, as a whole, favours compounds with a hit. Of some 83,000 tested, about 20% had one in any assay.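 Results are percent growth after 48 hours of single-concentration exposure. 100 means growth as in untreated cells, lower positive values show inhibition; negative values down to -100 show cell death.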 Unmarked numbers belong to inactive results. Calls of active or inactive are those of the source. Rule for the calls: active = growth percent below 10; inactive = the rest.

For the molecule `COc1ccc(C=CC(=O)c2ccc(-n3c(C)nc4c(cnn4-c4ccccc4)c3=O)cc2)cc1`, the growth in [1] was 83.4%; in experiment [2], 111%; in experiment [3], 65.7%; in experiment [4] it was 123%; in [5], 92.7%; in experiment [6], 61%. For the same molecule, the growth in experiment [7] was 85.5%; in experiment [8], 62.3%.

For the molecule `CN1C(=O)/C(=C/c2ccc3ncsc3c2)NC1=NC12CC3CC(CC(O)(C3)C1)C2`, the growth in experiment [1] was 16%; in [2], 7.24% (active); in experiment [3], 32%; in experiment [4], 18.6%; in experiment [5], 8.51% (active); in [6] it was 0.338% (active). Besides, the results for the growth in experiment [7] and in experiment [8] were -10.5% (active) and 10.8%, respectively.

With `COc1ccc(-c2nc(S(=O)(=O)c3ccc(C)cc3)c(S(=O)(=O)CC(=O)N(C)Cc3ccccc3)o2)cc1`, the growth in [1] is 29.2%; in [2] it was 63.1%; in experiment [3] it was 68.5%; in experiment [4], 98.4%; in experiment [5] it was 66.3%; in [6], 1.33% (active). The growth in experiment [7] was 67.2%.

Take `CC1=C2C(=C[C@@](C)(COCOCCCl)[C@@H]2O)C(=O)[C@](C)(O)C12CC2`: the growth is 10.1% in [9]; -56.6% (active) in [2]; -48.6% (active) in experiment [3]; -33.7% (active) in [4]; -38.5% (active) in [5]; -27.4% (active) in experiment [6]. Also, the growth is -15.8% (active) in [7] and -61.7% (active) in experiment [8].

For `C=CC(=O)Nc1nc(-c2cccc(NS(=O)(=O)c3cccc4c(N(C)C)cccc34)c2)cs1`, the growth in experiment [9] was -36.2% (active); in [1], -38.9% (active); in experiment [3], 7.55% (active); in experiment [4] it was 47.4%; in experiment [5], -74.1% (active); in experiment [6], -69.4% (active). Moreover, the growth in [7] is -0.555% (active); in experiment [8], -56.7% (active).

Turning to `CCN(CC)CCOc1ccc(C(=C(C)c2ccccc2)c2ccc(OCCN(CC)CC)cc2)cc1`, the growth in [9] is -35.4% (active); in experiment [2], 24.9%; in experiment [3], 13.6%; in experiment [4], 58%; in experiment [5] it was 34%; in experiment [6], -7.71% (active). Further, the growth in experiment [8] is 29%.

As to `O=C(c1ccc(O)cc1)C1[C@H](c2ccccc2Br)[C@@H](c2ccccc2)NC12C(=O)Nc1ccc(Cl)cc12` (stereo partly specified), the growth was 4.84% (active) in [9]; -2.71% (active) in experiment [2]; 17% in [3]; 29.6% in experiment [4]; 7.88% (active) in experiment [5]; -46.2% (active) in experiment [6]. Besides, the growth in experiment [7] is 5.54% (active); in experiment [8], 11.2%.

`CC(C)(C)Nc1nc2cc(Cl)c(Cl)cc2nc1S(C)(=O)=O`: the growth is 42.3% in experiment [9]; 79.3% in experiment [2]; -6.34% (active) in experiment [3]; 72.8% in experiment [4]; 45.2% in [5]; -80.3% (active) in experiment [6]. Moreover, the values for the growth in [7] and in [8] were 56.8% and 7.99% (active), respectively.

Turning to `Cc1ccc(-c2ccc(SCC(=O)Nc3ccc(Cl)c(C(F)(F)F)c3)nn2)cc1`, the growth in experiment [9] is 19.7%; in experiment [1], 1.56% (active); in experiment [3] it was 62.4%; in experiment [4], 46.6%; in experiment [5] it was 30.1%; in experiment [6], 2.46% (active). The growth in experiment [7] was 15.7%; in [8], -23.5% (active).

`COc1ccccc1NCc1ccc(CO)n1-c1ccc(C)cc1`: the growth in [1] was 101%; in experiment [2], 111%; in [3] it was 97.7%; in experiment [4], 81.5%; in [5], 91.5%; in [6], 95.6%. Moreover, the growth in experiment [8] is 95.9%.

On to `C#Cc1ccc(S(=O)(=O)Nc2cccc(-c3csc(NC(C)=O)n3)c2)cc1`, for which the growth in experiment [9] was 42.1%; in [1], 85.5%; in experiment [3], 59.7%; in [4] it was 88.9%; in experiment [5] it was 49.5%; in experiment [6], 82.7%. In addition, the growth in experiment [7] was 83.6%; in experiment [8] it was 70.8%.

For `Cc1ccc(-c2cc(-c3cc4ccccc4nc3Cl)[nH]c(=O)n2)cc1`, the growth was -49.3% (active) in [1]; -8.44% (active) in experiment [2]; 48.1% in [3]; 51.6% in [4]; 28.6% in experiment [5]; 8.33% (active) in [6]. Further, the growth in experiment [7] is 1.21% (active); in experiment [8] it was -38.8% (active).

For the molecule `Cc1ccc(NCC(=O)Nn2c(COc3ccccc3)nc3ccccc3c2=O)cc1`, the growth in [1] was 60.1%; in experiment [2] it was 92.3%; in experiment [3], 25.4%; in experiment [5], 82.4%; in experiment [6], 75.4%; in [7], 66.1%. In experiment [8], the growth is 72.6%.

Take `NC(=Nc1ccc(OCCCCCCCCn2ccnn2)cc1)c1ccccc1`: the growth in [2] was 24.9%; in experiment [3], 57.1%; in experiment [4], 21.2%; in [5], 28.9%; in [6] it was 25.3%; in [7] it was 40.7%.

Consider `Cc1ccc(-c2cc(-c3cc4ccccc4nc3Cl)[nH]c(=S)n2)cc1`, for which the growth in experiment [9] was 64.6%; in experiment [3], 80.6%; in [5], 58.7%; in experiment [6], 68.4%; in experiment [7], 32.2%; in [8] it was 42%.

In the case of `O=C(Nc1ccc(OCC(=O)c2ccccc2)cc1)Nc1ccc(Cl)c(C(F)(F)F)c1`, the growth in experiment [1] is 29.8%; in [2], 35.8%; in experiment [3] it was 22.9%; in [4], 16.4%; in experiment [5], 28.9%; in experiment [6] it was 23.8%. Also, the growth is 9.19% (active) in experiment [7] and 18.5% in experiment [8].

On to `COc1cc(Cn2c(C(F)(F)F)cc3c(Cl)ncnc32)ccn1`, for which the growth was -16% (active) in [1]; 93.7% in experiment [2]; -58.4% (active) in experiment [3]; 75.4% in experiment [4]; -90.6% (active) in experiment [5]; -52.4% (active) in experiment [6]. For the same molecule, the growth in [7] is 11.2%; in [8], 67.7%.

For `O=C(O)CCCCCCCCCCN1C(=O)/C(=C/c2cnc(-c3ccccc3)s2)SC1=S`, the growth in experiment [9] was 86.5%; in experiment [1] it was 61.4%; in experiment [3], 96.1%; in experiment [4], 130%; in [5] it was 95%; in [6], 102%. Also, the results for the growth in experiment [7] and in [8] were 117% and 57.5%, respectively.
